A short description of the assay: small-molecule binders of probe aLefty1, primary screen, biochemical, small-molecule microarray, 635/667 nm fluorescence (AID 1153).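 Further: score merges spot fluorescence with signal-to-noise ratio from the scanned slide images.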 Particulars: higher = more signal.
`COc1ccc(C#Cc2ccc3c(c2)[C@]2(C(=O)N3)[C@H](C(=O)N3CCN(c4ncccn4)CC3)[C@H]3C(=O)O[C@H](c4ccccc4)[C@H](c4ccccc4)N3[C@@H]2c2ccc(O)cc2)cc1` yielded a composite z-score of 0.583.
In the case of `CCCC[C@H]1C[C@@H]1[C@@H]1N(P(=O)(c2ccccc2)c2ccccc2)[C@](CO)(c2ccccc2)CC12CC2`, the composite z-score stood at 0.394.
The compound `O=C(N1CCCCC1)[C@]1(CCS(=O)(=O)c2ccccc2)N=C(c2ccc(OCCCO)cc2)O[C@@H]1c1ccccc1` registered a composite z-score of 1.17.
Take `OCCCc1cc[n+](Cc2cccc(OC(F)(F)F)c2)cc1`: the composite z-score stood at 0.363.
For `COc1ccc([Si](C)(C)[C@H]2[C@H](CC(=O)N3CCC[C@H]3CO)O[C@@]3(C(=O)N(Cc4cccc(N5CCC5=O)c4)c4ccccc43)[C@@H]2C)cc1`, the composite z-score is 0.233.
With `CCCNC(=O)[C@@]1(c2ccc([N+](=O)[O-])cc2)CC(=O)N(CC23CC4CC(CC(C4)C2)C3)[C@@H]1c1ccc(CO)cc1I` the figure was 0.181; with `CCCNC(=O)[C@@]1(C)c2ccccc2C(=O)N(Cc2cc(F)cc(C(F)(F)F)c2)[C@H]1c1ccc(CO)cc1`, -0.252.
`C=C[C@H](C)[C@H](OC(=O)Nc1ccc(OC)cc1)c1ccc(O)c2ccccc12` had a composite z-score of 0.0313.
With `O=c1cccc(-c2ccccc2)o1` the figure was -0.0099; with `CC1CC/C=C\[C@H]2OC34C=CCN(Cn5nnc6ccccc65)C(=O)[C@H]3N(CCCO)C(=O)[C@@H]4C2C(=O)O1` (stereo not given in full), 0.0445.
As for `COc1ccc(C#Cc2ccc3c(c2)[C@]2(C(=O)N3)[C@H](c3ccc(OCCO)cc3)N3[C@H](c4ccccc4)[C@H](c4ccccc4)OC(=O)[C@H]3[C@@H]2C(=O)Nc2nc3ccccc3s2)cc1`, the composite z-score is 0.547.
The compound `C=C(C(=O)CC[C@H](OC(=O)c1cccnc1)c1ccccc1OCCO)C(C)C` came in with a composite z-score of 0.188.
Turning to `C=CC[C@@]1(C(=O)NCCN2CCOCC2)N=C(c2ccc(OCCCO)cc2)O[C@@H]1c1ccccc1CN=[N+]=[N-]`, the composite z-score was determined as 0.0193.
The compound `C=CCOC(=O)[C@H]1[C@@H]2C(=O)O[C@@H](c3ccccc3)[C@@H](c3ccccc3)N2[C@@H](c2ccc(OCCOC(=O)[C@@H]3C[C@@H]4C(=O)NCC(=O)N4[C@@H]3c3ccc(O)cc3)cc2)[C@]12C(=O)Nc1ccc(I)cc12` returned a composite z-score of 0.0545.
`CCOC(=O)C[C@H]1[C@H](OC(=O)c2ccc(C(=O)c3ccccc3)cc2)[C@@H](NC(=O)c2ccc3ccccc3n2)c2cc(OCCCO)ccc2N1C(=O)c1ccc2ccccc2n1` showed a composite z-score of 0.464.
With `C=CCC(OC(C)=O)[C@@H]1[C@@H](N(Cc2ccc(-c3cccc(C(F)(F)F)c3)o2)C(=O)Cc2ccc(OC)cc2)c2cc(OCCCO)ccc2N1C(=O)Cc1ccc(OC)cc1` (stereo not given in full) the figure was -0.0547.
Consider `C=CCC(OC(C)=O)[C@@H]1[C@@H](N(Cc2ccc(-c3ccccc3)cc2)C(=O)c2ccc(C)cc2)c2cc(OCCCO)ccc2N1C(=O)Cc1ccc(OC)cc1` (stereo not given in full), for which the composite z-score is -0.0937.
`C=C(COC)C(=O)CC[C@@H](OC(=O)c1ccccc1-c1ccccc1C(=O)O)c1ccc(CO)o1` gave a composite z-score of -0.0032.
With `CN(C)CCCC[C@@H]1NC(=O)[C@@H]2C[C@H](C(=O)NCCCCCN)[C@H](c3ccc(O)cc3)N2C1=O` the figure was -0.056; with `CN(C)CCCN1C(=O)[C@@]2(c3ccc([N+](=O)[O-])cc3)CC(=O)N(C3CCCCC3)[C@@H]2c2ccc(CO)cc21`, 0.412.
On to `O=C1C2C=CC(C(O)c3cccc4ccccc34)N(n3cnnc3)C2C(=O)N1Cc1ccccc1` (stereo not given), for which the composite z-score was determined as 1.69.
`COCCCNC(=O)[C@]1(Cc2ccccc2N=[N+]=[N-])N=C(c2ccc(OCCCO)cc2)O[C@@H]1c1ccccc1CN=[N+]=[N-]`: the composite z-score was 0.766.
In the case of `C=C(COC)C(=O)CC[C@H](OC(=O)c1cccnc1)c1ccccc1OCCO`, the composite z-score is 0.473.
In turn, `CCOC(=O)N1C(c2ccc(OCCCO)cc2)=NC(C(=O)OC)N1C(=O)OCC` (stereo not given) had a composite z-score of 0.371.
On to `C=CCOC(=O)[C@H]1[C@@H]2C(=O)O[C@@H](c3ccccc3)[C@@H](c3ccccc3)N2[C@@H](c2ccc(OCCOC(=O)[C@H]3C[C@H]4C(=O)N[C@@H](CCCC[N+](C)(C)C)C(=O)N4[C@H]3c3ccc(O)cc3)cc2)[C@]12C(=O)Nc1ccccc12`, for which the composite z-score was 0.206.
`CC(C)N1C(=O)c2ccccc2[C@](C)(C(=O)NCCCN(C)C)[C@@H]1c1ccc(CO)cc1`: the composite z-score amounted to 0.0201.
Turning to `C=CCC(OC(C)=O)[C@@H]1[C@@H](N(Cc2ccc(-c3ccccc3)cc2)C(=O)c2ccc(C)cc2)c2cc(OCCCO)ccc2N1C(=O)c1ccc2ccccc2n1` (stereo not given in full), the composite z-score turned out to be 0.175.
On to `COC(=O)[C@@]1(Cc2ccc(F)cc2)[C@H]2c3cc(C(=O)N4CCCC4)n(Cc4ccc(Cl)c(C(F)(F)F)c4)c3C[C@H]2CN1C(=O)c1ccccc1`, for which the composite z-score came to 1.99.
`COCCCNC(=O)[C@@]1(Cc2ccccc2I)c2ccccc2C(=O)N(Cc2ccccc2)[C@H]1c1ccc(CO)cc1` displayed a composite z-score of 0.243.
Consider `CC(=O)NCCCC[C@@H]1NC(=O)[C@@H]2C[C@H](C(=O)NCc3ccc(F)cc3)[C@H](c3ccc(O)cc3)N2C1=O`, for which the composite z-score is -0.0601.
Compound `CCOC(=O)C1=CC[C@@H](c2cccc(Cl)c2)N(S(=O)(=O)c2ccc(C)cc2)[C@H]1c1ccc(C#N)cc1` displayed a composite z-score of 0.514.
With `CCCNC(=O)[C@@]1(C)c2ccccc2C(=O)N(Cc2cc(C(F)(F)F)cc(C(F)(F)F)c2)[C@H]1c1ccc(CO)cc1` the figure was -0.0711.
For the compound `COC(=O)c1c2oc(c1C(=O)OC)C(=O)N[C@H](Cc1ccccc1)Cn1nncc1C1(CCCCC1)NC(=O)N[C@H](CO)CC2`, the composite z-score is -0.237.
In the case of `CN(C)CCCC[C@@H]1NC(=O)[C@@H]2C[C@H](C(=O)NCc3ccc(F)cc3)[C@H](c3cccc(OCCO)c3)N2C1=O`, the composite z-score was found to be 0.19.
`COc1ccc([Si](C)(C)[C@@H]2[C@@H](CCn3cc([C@H](O)c4ccccc4)nn3)O[C@]3(C(=O)N(C)c4ccccc43)[C@H]2C)cc1` came in with a composite z-score of -0.101.

Source of the values: PubChem BioAssay.
